From PubChem BioAssay (EPA / NIEHS)
Values joined by “and” are separate entries in the source; they are usually repeats but may differ in a detail not shown here. Identical values can stand only once. Inconclusive results are not listed. Some structures have more than one record in an assay (separate samples or runs), and their calls can disagree. Active and inactive are the calls of the source. How the source made its calls, unless noted: active means hit-call score of the fitted dose curve at least 0.9, where 1 is the maximum; inconclusive means response in the unintended direction; inactive means score below 0.9.

Columns and labels:
[1] = read-out: Transforming Growth Factor (TGFA), TGFA (gene 7039); assay: LTEA_HepaRG_TGFA: Life Technologies and Expression Analysis (LTEA) Assay for Transforming Growth Factor (TGFA) using HepaRG (AID 2283532; active means hit-call score of the fitted dose curve at least 0.9, where 1 is the maximum; inactive means score below 0.9); settings: mRNA level, 48 h; actives raise or lower the signal
In short: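 Differentiated human HepaRG cells, plated 48 h then switched to serum-free induction medium, were exposed in duplicate for 48 h to 8-point half-log series from 100 uM in 0.5% DMSO. TGFA mRNA measured by qRT-PCR, normalized to ACTB/GAPDH/POLR2A, bidirectional fit versus DMSO.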

[2] = read-out: Transforming Growth Factor (TGFB1), TGFB1 (gene 7040); assay: LTEA_HepaRG_TGFB1: Life Technologies and Expression Analysis (LTEA) Assay for Transforming Growth Factor (TGFB1) Transporter using HepaRG (AID 2283533; active means hit-call score of the fitted dose curve at least 0.9, where 1 is the maximum; inactive means score below 0.9); settings: mRNA level, 48 h; actives raise or lower the signal
In short: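 TGFB1 transcript measured by qRT-PCR with normalisation to three housekeeping genes (ACTB, GAPDH, POLR2A); human HepaRG line treated in duplicate for 48 hr with an 8-point series topping at 100 uM, 0.5% DMSO vehicle, bidirectionally fitted.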

TIMP1, TIMP1 (gene 7076) = assay: LTEA_HepaRG_TIMP1: Life Technologies and Expression Analysis (LTEA) Assay for TIMP1 using HepaRG (AID 2283534; active means hit-call score of the fitted dose curve at least 0.9, where 1 is the maximum; inactive means score below 0.9); settings: mRNA level, 48 h; actives raise or lower the signal
In short: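 Bidirectional change in TIMP1 transcript versus 0.5% DMSO, measured by TaqMan qRT-PCR with three housekeeping genes for normalization. HepaRG human liver cells dosed 48 h in duplicate, top concentration 100 uM with half-log dilutions.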

[3] = read-out: Tumor necrosis factor receptor 1 (TNFRSF1A), TNFRSF1A (gene 7132); assay: LTEA_HepaRG_TNFRSF1A: Life Technologies and Expression Analysis (LTEA) Assay for Tumor necrosis factor receptor 1 (TNFRSF1A) using HepaRG (AID 2283535; active means hit-call score of the fitted dose curve at least 0.9, where 1 is the maximum; inactive means score below 0.9); settings: mRNA level, 48 h; actives raise or lower the signal
In short: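 mRNA measured by qRT-PCR (TaqMan, Fluidigm arrays) against ACTB/GAPDH/POLR2A housekeepers after 48 h chemical exposure of HepaRG cells. Top concentration 100 uM, half-log 8-point series, duplicates; vehicle 0.5% DMSO, both fit directions.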

[4] = read-out: Thyroid Hormone Responsive (THRSP), THRSP (gene 7069); assay: LTEA_HepaRG_THRSP: Life Technologies and Expression Analysis (LTEA) Assay for Thyroid Hormone Responsive (THRSP) using HepaRG (AID 2283536; active means hit-call score of the fitted dose curve at least 0.9, where 1 is the maximum; inactive means score below 0.9); settings: mRNA level, 48 h; actives raise or lower the signal
In short: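 Differentiated human HepaRG cells were exposed in duplicate for 48 h in serum-free induction medium to eight concentrations (top 100 uM, half-log steps, 0.5% DMSO). Expression was quantified by TaqMan qRT-PCR, normalized to ACTB, GAPDH and POLR2A, with bidirectional fitting against DMSO.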

[5] = read-out: Cellular tumor antigen p53 (Homo sapiens) (UniProt P04637); assay: LTEA_HepaRG_TP53: Life Technologies and Expression Analysis (LTEA) Assay for Tumor Protein P53 (TP53) using HepaRG (AID 2283537; active means hit-call score of the fitted dose curve at least 0.9, where 1 is the maximum; inactive means score below 0.9); settings: mRNA level, 48 h; actives raise or lower the signal
In short: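 TP53 transcript measured by qRT-PCR, normalized to three housekeeping genes, after 48 h treatment of human HepaRG cultures with chemicals from 100 uM downward in half-log steps (0.5% DMSO vehicle, serum-free induction medium). Up- or down-regulation fitted against DMSO.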

[6] = read-out: UDP glucuronosyltransferase (UGT1A1), UGT1A1 (gene 54658); assay: LTEA_HepaRG_UGT1A1: Life Technologies and Expression Analysis (LTEA) Assay for UDP glucuronosyltransferase (UGT1A1) using HepaRG (AID 2283538; active means hit-call score of the fitted dose curve at least 0.9, where 1 is the maximum; inactive means score below 0.9); settings: mRNA level, 48 h; actives raise or lower the signal
In short: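 Human liver HepaRG cultures receive test chemical for 48 h, up to 100 uM in 0.5% DMSO, with phenobarbital induction controls. UGT1A1 mRNA is measured by qRT-PCR and normalized to ACTB, GAPDH and POLR2A.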

[7] = read-out: UDP glucuronosyltransferase (UGT1A6), UGT1A6 (gene 54578); assay: LTEA_HepaRG_UGT1A6: Life Technologies and Expression Analysis (LTEA) Assay for UDP glucuronosyltransferase (UGT1A6) using HepaRG (AID 2283539; active means hit-call score of the fitted dose curve at least 0.9, where 1 is the maximum; inactive means score below 0.9); settings: mRNA level, 48 h; actives raise or lower the signal
In short: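 Expression was quantified by TaqMan qRT-PCR on Fluidigm arrays with ACTB/GAPDH/POLR2A normalization and bidirectional fitting against 0.5% DMSO. HepaRG cells (~100,000/well) were treated in duplicate for 48 h at eight half-log concentrations up to 100 uM in serum-free induction medium.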

[8] = read-out: X-box binding protein 1 (XBP1), XBP1 (gene 7494); assay: LTEA_HepaRG_XBP1: Life Technologies and Expression Analysis (LTEA) Assay for X-box binding protein 1 (XBP1) using HepaRG (AID 2283540; active means hit-call score of the fitted dose curve at least 0.9, where 1 is the maximum; inactive means score below 0.9); settings: mRNA level, 48 h; actives raise or lower the signal
In short: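 XBP1 transcript by qRT-PCR (housekeeping-normalized: ACTB, GAPDH, POLR2A) after 48 h chemical treatment of HepaRG cells, 8-point half-log series topping at 100 uM, vehicle 0.5% DMSO. Gain and loss of signal fitted relative to DMSO.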

[9] = LTEA_HepaRG_LDH_cytotoxicity: Cytotoxicity Assessment in the Life Technologies and Expression Analysis (LTEA) Assay (AID 2283563);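 on AC50: LDH activity released into spent culture medium as a marker of cell death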
In short: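 LDH release into culture medium read after 48 h chemical treatment of HepaRG cells. Duplicate wells, eight-point half-log series topping at 100 uM, 0.5% DMSO vehicle and baseline.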

[10] = ATG_XTT_Cytotoxicity: Cytotoxicity Assessment in the Attagene TRANS-FACTORIAL HepG2 Assay (AID 2283584)
In short: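 Viability endpoint from XTT after 24 h chemical exposure of reporter-transfected human HepG2 liver cells; signal loss fitted relative to DMSO negative control.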

[11] = TOX21_p53_BLA_p2_viability: Viability Assessment in the Tox21 HCT-116 p53 Agonism Beta-lactamase Assay, Phase 2 (AID 2283591);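 further: compound exposure lasted 16 h at 37 °C; actives lower the ATP signal meaning cytotoxicity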
In short: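 HCT-116 p53-bla cells (4000/well) rested 5 h at 37C, then received compounds in DMSO (217-fold dilution) for 16 h at 37C, 5% CO2. After the CCF4 read, CellTiter-Glo was added; ATP luminescence was read after 30 min at room temperature.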

[12] = biological target: Cellular tumor antigen p53 (Homo sapiens) (UniProt P04637); assay: TOX21_p53_BLA_p2_ratio: Tox21 HCT-116 p53 Agonism Beta-lactamase Assay, Ratio, Phase 2 (AID 2283592)
In short: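 Gain-of-signal p53 agonism was scored from the beta-lactamase FRET ratio (460/530 nm, 405 nm excitation) in HCT116 cells treated 16 h at 37C, 5% CO2, with DMSO serving as negative control and baseline.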

[13] = biological target: Cellular tumor antigen p53 (Homo sapiens) (UniProt P04637); assay: TOX21_p53_BLA_p3_ratio: Tox21 HCT-116 p53 Agonism Beta-lactamase Assay, Ratio, Phase 3 (AID 2283596)
In short: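 HCT116 p53-bla cells (4000/well) given compound in DMSO (217-fold dilution) after 5 h, incubated 16 h at 37C. CCF4-AM substrate 2 h at room temperature; 460/530 nm emission ratio, gain fitted against DMSO.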

[14] = TOX21_p53_BLA_p4_viability: Viability Assessment in the Tox21 HCT-116 p53 Agonism Beta-lactamase Assay, Phase 4 (AID 2283597);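 further: hits lower the luminescence signal meaning cytotoxicity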
In short: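 Following a 16 h exposure at 37C, the treated HCT116 wells were first read for the FRET ratio. They were then lysed with CellTiter-Glo, and ATP luminescence was recorded after 30 min at room temperature.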

[15] = biological target: Cellular tumor antigen p53 (Homo sapiens) (UniProt P04637); assay: TOX21_p53_BLA_p5_ratio: Tox21 HCT-116 p53 Agonism Beta-lactamase Assay, Ratio, Phase 5 (AID 2283599)
In short: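 HCT-116 cells carrying a p53-inducible beta-lactamase reporter were seeded at 4000 cells/well and dosed after 5 h with compound in DMSO (217-fold dilution). After 16 h at 37C, CCF4-AM substrate was added for 2 h, and the 460/530 nm emission ratio was scored as gain-of-signal versus DMSO.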

[16] = TOX21_p53_BLA_p5_viability: Viability Assessment in the Tox21 HCT-116 p53 Agonism Beta-lactamase Assay, Phase 5 (AID 2283600)
In short: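 After the 460/530 nm beta-lactamase measurement, the wells received an ATP-detection luciferase reagent; signal was read 30 min later at RT. Compound treatment lasted 16 h on cells pre-incubated 5 h post-seeding.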

[17] = Tanguay_ZF_120hpf_MORT_legacy: (Legacy) Oregon State University Tanguay Lab 120 Hour Post-fertilization zebrafish Assay for Mortality (AID 2283633);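 on AC50: fitted as increase in binary mortality versus DMSO negative control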
In short: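 Static waterborne exposure from 6 to 120 hpf at 28C of single dechorionated wild-type (5D) embryos per well, 0.64% DMSO final. Death recorded present/absent by brightfield at 24 and 120 hpf.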

[18] = biological target: Cellular tumor antigen p53 (Homo sapiens) (UniProt P04637); assay: TOX21_p53_BLA_p4_ratio: Tox21 HCT-116 p53 Agonism Beta-lactamase Assay, Ratio, Phase 4 (AID 2283601)
In short: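 HCT116 cells carrying an inducible beta-lactamase reporter were plated at 4000 cells/well, rested 5 h, then exposed to compounds in DMSO (217-fold dilution) for 16 h at 37C. CCF4-AM substrate was loaded 2 h at room temperature; 460/530 nm emission ratio scored gain-of-signal versus DMSO.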

[19] = TOX21_p53_BLA_p3_viability: Viability Assessment in the Tox21 HCT-116 p53 Agonism Beta-lactamase Assay, Phase 3 (AID 2283593);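 further: cells exposed to compound for 16 h before reading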
In short: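 HCT-116 cells (4000/well) rested 5 h at 37C, then got DMSO compounds by pin tool (217-fold dilution) for 16 h at 37C, 5% CO2. After the bla read, CellTiter-Glo was added and luminescence read at 30 min, room temperature.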

Measured: AC50

Cellular tumor antigen p53 (Homo sapiens), sequence (P04637 whole entry, looked up): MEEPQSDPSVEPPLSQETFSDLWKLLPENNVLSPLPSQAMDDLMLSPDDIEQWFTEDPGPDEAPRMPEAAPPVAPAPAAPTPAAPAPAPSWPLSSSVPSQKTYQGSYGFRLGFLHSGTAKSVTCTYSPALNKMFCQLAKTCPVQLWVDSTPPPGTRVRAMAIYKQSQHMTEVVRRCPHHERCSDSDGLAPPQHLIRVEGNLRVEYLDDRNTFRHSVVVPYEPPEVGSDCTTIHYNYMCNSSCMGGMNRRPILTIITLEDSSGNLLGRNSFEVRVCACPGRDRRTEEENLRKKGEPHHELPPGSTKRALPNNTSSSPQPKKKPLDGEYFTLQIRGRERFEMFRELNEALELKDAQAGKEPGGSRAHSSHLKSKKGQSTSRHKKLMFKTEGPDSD

CC(C)(c1cc(Br)c(O)c(Br)c1)c1cc(Br)c(O)c(Br)c1
inactive: [2] | TIMP1, TIMP1 (gene 7076) | [3] | [4] | [7] | [8] | [10]
active: [1] 89.1 µM | [5] 89.2 µM | [6] 78.2 µM | [9] 58.3 µM | [11] 35.7 µM and 46 µM | [12] 54.6 µM and 64.2 µM and 60.5 µM | [13] 50.4 µM and 63.7 µM and 58.5 µM | [14] 34.3 µM and 46 µM | [15] 67.7 µM and 76.3 µM and 65.8 µM | [16] 44 µM and 57 µM and 63.6 µM | [17] 4.89 µM

c1ccc2n[nH]nc2c1
not listed: [19]
inactive: all other assays above

O=c1c(-c2ccc(O)cc2)coc2cc(O)cc(O)c12
inactive: [1] | [2] | TIMP1, TIMP1 (gene 7076) | [3] | [4] | [5] | [6] | [7] | [8] | [9] | [10] | [11] | [12] | [13] | [14] | [15] | [16] | [18]
active: [12] 18 µM | [17] 26.1 µM

CCCCCc1ccc(N)cc1
not listed: [15] | [18] | [19]
inactive: all other assays above

CO[C@H]1/C=C/O[C@@]2(C)Oc3c(C)c(O)c4c(O)c(c(/C=N/N5CCN(C)CC5)c(O)c4c3C2=O)NC(=O)/C(C)=C\C=C\[C@H](C)[C@H](O)[C@@H](C)[C@@H](O)[C@@H](C)[C@H](OC(C)=O)[C@@H]1C
active: [4] 12 µM | [6] 0.395 µM
not listed: [19]
inactive: all other assays above

CC/C(=C(/CC)c1ccc(O)cc1)c1ccc(O)cc1
inactive: TIMP1, TIMP1 (gene 7076) | [5] | [10] | [14] | [16]
active: [1] 81.3 µM | [2] 90.8 µM | [3] 93.8 µM | [4] 21.7 µM | [6] 93.9 µM | [7] 76.7 µM | [8] 89.9 µM | [9] 89.2 µM | [11] 62 µM and 73.4 µM | [12] 3.29 µM and 5.64 µM | [13] 11.8 µM and 14 µM | [14] 46 µM | [15] 17.3 µM and 4.28 µM | [16] 75.1 µM | [17] 10.8 µM

CC(C)(C)c1cc(/C=C2\SC(N)=NC2=O)cc(C(C)(C)C)c1O
active: [1] 22.6 µM | [2] 4.43 µM | TIMP1, TIMP1 (gene 7076) 33.8 µM | [3] 15.8 µM | [6] 93.5 µM | [7] 22.1 µM | [9] 37.3 µM | [11] 77.9 µM | [12] 50.7 µM | [14] 84.4 µM | [15] 90.1 µM | [16] 76.4 µM | [18] 62.3 µM | [17] 25.5 µM
inactive: [4] | [5] | [8] | [13]

CCCOC(=O)c1cc(O)c(O)c(O)c1
active: [6] 1.73 µM
not listed: [10] | [18]
inactive: all other assays above

O=C(O)Cn1c(=O)n(Cc2ccc(Br)cc2F)c(=O)c2ccc(Cl)cc21
active: [4] 10.3 µM | [6] 17.7 µM
not listed: [10] | [13] | [19]
inactive: all other assays above

COc1cccc([C@H](O)C2CCN(CCc3ccc(F)cc3)CC2)c1OC
not listed: [10] | [12] | [13] | [18]
inactive: all other assays above

CCO[Si](CCCNC(N)=O)(OCC)OCC
not listed: [14] | [16] | [18] | [19]
inactive: all other assays above
